DUX4 txn inh – blocks DUX4-driven transcriptional activation. 293T-iDUX4 ZSCAN4-Gaussia luciferase reporter, 24 h; active compounds read low. activity change, negative = inhibition, % (test concentration not listed). 37,000 tested, 0.8% active. AID 1224904;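 active = mean inhibition of at least 10% in the main channel, exceeding the control channel by a set limit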;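 also: 0% = median of neutral control wells and -100% = median of positive control wells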
* = called active by the depositor; ! = not confirmed by another sample. Only a selection was taken, and hits are over-represented in it overall.

SMILES	DUX4 txn inh
O=C(CN1CCOCC1)N1C[C@@H]2N[C@H](C1)C2c1ccc(-c2ccccc2)cc1 (some centres undefined)	11
O=C(C1CCC1)N1CC2(C1)[C@H](c1ccccc1)[C@H](CO)N2Cc1ccccc1F	-7
COc1ccc2c3c(n(C)c2c1)[C@@H](CO)N(C)CC31CN(C(=O)c2ccccc2F)C1	-35*
O=S(=O)(c1ccccc1F)N1C[C@@H]2N[C@H](C1)C2c1ccc(-c2ccncc2)cc1 (some centres undefined)	-4
C/C=C/c1ccc(C2[C@@H]3CN(C(=O)Cc4ccccc4)C[C@H]2N3)cc1 (some centres undefined)	8
O=S(=O)(c1ccccc1F)N1[C@@H]2CNC[C@H]1C2c1ccc(-c2cccc(F)c2)cc1 (some centres undefined)	3
CC(=O)N1C[C@@H]2[C@H](c3ccccc31)[C@H](CO)N2C(=O)c1ccc(F)cc1	-2
CN(C)CC(=O)Nc1ccc2c(c1)[C@@H]1C[C@H](CC(=O)NCC3CC3)O[C@H](CO)[C@@H]1O2	-1
CC=Cc1ccc2n(c1=O)C[C@@H]1[C@@H](CO)[C@H](C(=O)OC)N(C(C)=O)[C@H]21 (mixture of isomers)	-4
COCC#Cc1ccc([C@@H]2[C@@H](CO)N3CCCCN(Cc4ccncc4)C[C@H]23)cc1	24
CO[C@@H]1CN(C)C(=O)c2ccc(NS(=O)(=O)c3cccc(F)c3)cc2OC[C@H](C)NC[C@@H]1C	5
Cc1cccc(-c2ccc(C3[C@@H]4CN(Cc5cccc(F)c5)C[C@H]3N4)cc2)c1 (some centres undefined)	-55*!
CC(C)[C@@H]1COCn2nncc2CC[C@H](C)C(=O)N1	2
CN(C)C(=O)[C@H]1[C@H](CO)[C@H]2Cn3c(cccc3=O)[C@H]2N1CC1CCCCC1	3
C[C@H]1CN([C@@H](C)CO)C(=O)CCCn2nncc2CO[C@@H]1CN(C)Cc1ccc(C(=O)O)cc1	0
C[C@H]1CN([C@@H](C)CO)C(=O)c2ccccc2-c2ccccc2CO[C@H]1CN(C)Cc1cccc2c1OCCCO2	0
CC(=O)N1CCCCN2[C@H](CO)[C@H](c3ccc(-c4cccc(C)c4)cc3)[C@H]2C1	4
COc1cccc(-c2ccc3c(c2)[C@@H]2[C@@H](CCN2S(=O)(=O)c2ccccc2F)[C@H](CO)N3)c1	11
CN1CCCCN2[C@H](CO)[C@H](c3ccc(C#CC4(O)CCCC4)cc3)[C@@H]2C1	25
CCS(=O)(=O)N[C@H]1C=C[C@@H](CC(=O)NC2Cc3ccccc3C2)O[C@@H]1CO	6
C/C=C/c1ccc([C@H]2[C@@H](CO)N3CCCCN(S(=O)(=O)c4cccc(C)c4)C[C@@H]23)cc1	-44*
C[C@H](CO)N1C[C@H](C)[C@@H](CN(C)Cc2ccc(C(F)(F)F)cc2)OCc2cnnn2CCCC1=O	6
O=S(=O)(c1ccccc1)N1CCCCN2[C@H](CO)[C@H](c3ccc(C#CC4CCCC4)cc3)[C@H]2C1	-19*
OC[C@H]1[C@@H](c2ccc(C#CC3(O)CCCC3)cc2)[C@H]2CN(Cc3ccncc3)CCCCN21	15
CN1CCCCN2[C@H](C1)[C@@H](c1ccc(C#Cc3ccccc3F)cc1)[C@@H]2CO	-10
SMILES	DUX4 txn inh
O=C(Nc1ccc(F)cc1)N1C[C@@H]2N[C@H](C1)C2c1ccc(-c2cccnc2)cc1 (some centres undefined)	-37*!
COc1ccc(C#Cc2ccc3c(c2)[C@@H]2[C@@H](CCN2C(=O)c2cccc(F)c2)[C@@H](CO)N3)cc1	21
O=C(C[C@H]1CC[C@@H]2[C@H](COC[C@@H](O)CN2S(=O)(=O)c2ccc(F)cc2)O1)N[C@H]1CCN(Cc2ccccc2)C1	5
COc1ccc(CN2C[C@H](C)[C@@H](OC)CN(C)C(=O)c3cc(NC(=O)C4CC4)ccc3OC[C@@H]2C)cc1	1
COc1ccc2c3c([nH]c2c1)[C@H](CO)N(C(=O)c1ccccn1)CC31CN(S(C)(=O)=O)C1	13
COc1ccccc1CNC(=O)C[C@@H]1C[C@H]2c3cc(NC(=O)Nc4ccccc4F)ccc3O[C@H]2[C@H](CO)O1	-9
C[C@H]1CN([C@@H](C)CO)C(=O)c2c(c3ccccc3n2C)-c2ccccc2CO[C@@H]1CN(C)Cc1ccccc1C(F)(F)F	-30*
COc1ccc(C#Cc2ccc([C@H]3[C@H](CO)N4CCCCN(C)C[C@@H]34)cc2)cc1	-26*
O=C(C[C@@H]1C[C@H]2c3cc(NC(=O)Nc4ccccc4F)ccc3O[C@H]2[C@@H](CO)O1)NCCc1ccccc1	-22*
COc1ccc2c3c(n(C)c2c1)[C@@H](CO)N(S(C)(=O)=O)CC31CCN(C(=O)C2CCCC2)CC1	15
C/C=C/c1ccc([C@@H]2[C@H]3CN(CCC(F)(F)F)CCCCN3[C@H]2CO)cc1	5
O=C(CN1CCOCC1)N1CCCCN2[C@H](C1)[C@@H](c1ccc(/C=C/c3ccccc3)cc1)[C@@H]2CO	-7
C[C@@H]1CN([C@@H](C)CO)C(=O)c2cccc(N(C)C)c2O[C@H]1CN(C)Cc1ccncc1	-4
COc1ccc(C[C@H]2CCn3nncc3COCCCNC2=O)cc1	-3
COc1ccccc1C#Cc1ccc2c(c1)[C@@H]1[C@@H](CCN1C(=O)c1cccc(F)c1)[C@H](CO)N2	-6
O=C(c1cccc(F)c1)N1CCCCN2[C@H](C1)[C@@H](c1ccc(/C=C/c3ccccc3)cc1)[C@@H]2CO	-41*
COc1ccc(NC(=O)N(C)C[C@@H]2Oc3ccc(N(C)C)cc3C(=O)N([C@@H](C)CO)C[C@H]2C)cc1	-3
c1ncc(-c2ccc(C3[C@@H]4CN(Cc5cocn5)C[C@H]3N4)cc2)cn1 (some centres undefined)	12
C/C=C/c1ccc([C@@H]2[C@@H](CO)N3CCCCN(S(=O)(=O)c4ccc(F)cc4)C[C@H]23)cc1	-8
CCCNC(=O)N1C[C@@H]2N[C@H](C1)C2c1ccc(-c2cccnc2)cc1 (some centres undefined)	-1
COCC(=O)Nc1ccc2c(c1)C(=O)N(C)[C@@H]1CC[C@H](CC(=O)NCc3ccc(OC)cc3)O[C@H]1CO2	3
Cc1ccccc1S(=O)(=O)N1CCCCN2[C@H](CO)[C@@H](c3ccc(-c4cccc(F)c4)cc3)[C@H]2C1	-39*
CO[C@H]1CN(C)C(=O)c2cccc(C#N)c2OCC[C@@H]2CC[C@@H](OC)[C@H](CN(C)C(=O)[C@@H]1C)O2	-3
COc1ccccc1-c1ccc([C@H]2[C@H](CO)N3CCCCN(Cc4ccncc4)C[C@@H]23)cc1	2
O=S(=O)(c1cccs1)N1CCCCN2[C@H](CO)[C@@H](c3ccc(Br)cc3)[C@H]2C1	-9
CCCC(=O)N1CC2(CN(C)C2)c2c(n(C)c3cc(OC)ccc23)[C@@H]1CO	9
COc1ccc2c3c([nH]c2c1)[C@H](CO)N(C(=O)c1ccccc1)CC31CN(C(=O)CC2CC2)C1	10
COc1cccc(CN2[C@@H](CO)[C@@H](c3ccccc3)C23CN(C(=O)C2CCC2)C3)c1	-6
